Screening data deposited in PubChem BioAssay by National Center for Advancing Translational Sciences (NCATS).
Shown are actives, neighbours in structure and some others; about 18% of the full set was active somewhere.
DT40 TDP1 no CPT = qHTS for Inhibitors of human tyrosyl-DNA phosphodiesterase 1 (TDP1): qHTS in cells in absence of CPT; DT40 Tdp1-/- hTDP1 cells, no CPT, ATP luminescence, 48 h; Potency, µM (doses to about 46.2 µM), inactives show top-dose activity change, negative = growth inhibition, actives largely listed as inhibitors; hit rate 15% among 420,000; AID 686978, 2013; further: potency means the concentration at half of the fitted maximal effect; nearly all actives have a fitted effect of over 55% in size
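Cells were dispensed at 400 per well, compounds added by pin tool, plates incubated ≥48 hr at 37 °C, then CellTiter-Glo added for 30 min at room temperature before luminescence reading. Line: DT40 Tdp1-/- complemented with hTDP1; camptothecin omitted.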
IL-1B inflam inh = qHTS for Inhibitors of Inflammasome Signaling: IL-1-beta AlphaLISA Primary Screen; THP-1 LPS/ATP IL-1B secretion, AlphaLISA, 16 h; stronger effect = lower value; activity change, % at 57.5 µM; hit rate 4.7% among 360,000; AID 743279, 2014; in the data active means activity change below about -50%; inconclusive means mostly about -30% to -49%
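THP-1 cells pretreated 1 hr with compounds (up to 57.5 uM final), then stimulated with LPS (250 ng/mL final) plus ATP (1.25 mM final); secreted IL-1B measured by AlphaLISA after 16 hr, decreased signal indicating inhibition.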
DT40 TDP1 CPT = qHTS for Inhibitors of human tyrosyl-DNA phosphodiesterase 1 (TDP1): qHTS in cells in presence of CPT; chicken DT40 Tdp1-/-;hTDP1 cells + 20 nM CPT, ATP luminescence, 48 h; Potency, µM (highest dose often 46.2 µM), for the others: at the highest dose activity change, negative = growth inhibition, usual class: inhibitors; AID 686979, 2013; hit rate 12% among 420,000; further: potency means the concentration at half of the fitted maximal effect; nearly all actives have a fitted effect of over 55% in size
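Chicken DT40 Tdp1-/- cells stably complemented with human TDP1 were seeded at 400 cells/well in medium containing 20 nM camptothecin, exposed to pin-transferred compounds, and grown at 37 °C for at least 48 hr. Viability was read as ATP luminescence.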
Six1-Eya2 blk = qHTS Assay for Inhibitors of the Six1/Eya2 Interaction; Homeobox protein SIX1 (Homo sapiens) + Protein phosphatase EYA2 (Homo sapiens), …; hit rate 0.56% among 360,000; activity change, % (no concentration beside the values); AlphaScreen GST-Six1/His-Eya2 binding, biochemical; stronger effect = lower value; in the data active means activity change below about -65%; inconclusive means mostly about -30% to -63%
Target sequence (O00167 whole entry, looked up): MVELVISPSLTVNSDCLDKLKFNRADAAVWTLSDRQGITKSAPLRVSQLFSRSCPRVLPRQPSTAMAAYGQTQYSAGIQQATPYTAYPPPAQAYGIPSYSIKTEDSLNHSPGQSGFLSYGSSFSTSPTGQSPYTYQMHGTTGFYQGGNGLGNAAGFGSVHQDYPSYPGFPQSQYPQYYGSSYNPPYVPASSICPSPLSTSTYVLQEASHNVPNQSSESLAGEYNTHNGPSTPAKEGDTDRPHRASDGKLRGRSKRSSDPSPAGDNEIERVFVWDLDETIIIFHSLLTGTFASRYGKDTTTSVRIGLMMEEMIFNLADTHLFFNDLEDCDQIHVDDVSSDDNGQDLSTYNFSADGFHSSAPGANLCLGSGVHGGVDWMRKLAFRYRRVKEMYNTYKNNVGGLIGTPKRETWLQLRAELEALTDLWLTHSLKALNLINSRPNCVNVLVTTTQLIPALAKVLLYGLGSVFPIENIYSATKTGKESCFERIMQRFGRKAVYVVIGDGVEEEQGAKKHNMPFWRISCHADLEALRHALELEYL
Target sequence (Q15475 whole entry, looked up): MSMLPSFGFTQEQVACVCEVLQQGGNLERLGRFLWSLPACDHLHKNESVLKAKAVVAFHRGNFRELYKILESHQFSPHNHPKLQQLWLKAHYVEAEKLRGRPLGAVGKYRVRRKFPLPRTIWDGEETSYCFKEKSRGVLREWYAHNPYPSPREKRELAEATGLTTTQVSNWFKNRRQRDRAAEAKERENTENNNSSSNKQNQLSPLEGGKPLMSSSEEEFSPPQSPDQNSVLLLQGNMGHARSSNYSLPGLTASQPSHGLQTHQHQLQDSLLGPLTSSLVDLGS
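Six1/Eya2 binding was read as AlphaScreen signal after compounds were pinned into GST-Six1 plus His-tagged Eya2 (5X stock 250/500 nM) in pH 8.0 Tris/NaCl/TCEP buffer, beads added, then incubated 1 h, 37 C, dark.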
CtBP-E1A blk = qHTS Assay for Inhibitors of the CtBP/E1A Interaction | CtBP / adenovirus E1A interaction (AlphaScreen) | AlphaScreen GST-E1A/His-CtBP binding, 1536-well; stronger effect = lower value | activity change, % (concentration not given with the values) | hit rate 0.49% among 340,000 | AID 651724, 2012; in the data active means activity change below about -65%; inconclusive means mostly about -30% to -63%
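AlphaScreen with 125 nM GST-E1A and 125 nM His-CtBP (5X stocks) in Tris pH 8.0, 300 mM NaCl, BSA, Tween 20, TCEP. Compounds preincubated 2 h at 37 deg C, then glutathione donor/nickel acceptor beads added for 1 h at 37 deg C in dark.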
TDP1 inh = qHTS Assay for Inhibitors of Tyrosyl-DNA Phosphodiesterase (TDP1); hit rate 0.28% among 350,000; Tyrosyl-DNA phosphodiesterase 1 (Homo sapiens), Q9NUW8; recombinant TDP1, AlphaScreen DNA substrate cleavage; Potency, µM (top dose mostly 130 µM), for the others: top-dose activity change, negative = inhibition, most hits filed as inhibitors; further: potency means the concentration at half of the fitted maximal effect; nearly all actives have a fitted effect of over 40% in size
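Recombinant E. coli-expressed Tdp1 (1 nM) preincubated with compound 15 min at RT, then 5'-biotin/3'-phosphotyrosine-FITC DNA substrate (15 nM) added for 5 min. AlphaScreen beads (10 ug/ml) added, 10 min RT; tyrosine-FITC cleavage read as signal loss.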
Active calls of the source: *. Unless noted, the call rests on the fitted dose curve; in most records, active means well fitted curve in the direction sought with a large enough effect; inconclusive means small, poorly fitted or top-dose-only effect, or another doubt; inactive means no such curve, though single readings can be large; an effect the other way counts as inactive or inconclusive. On the % scale 0 is the no-effect control and ±100 the full control effect.

Results for O=C(CNC(=O)C1COc2ccccc2O1)N/N=C/c1ccc([N+](=O)[O-])cc1 (configuration not stated) ?
DT40 TDP1 no CPT: inconclusive; IL-1B inflam inh: 29; DT40 TDP1 CPT: 6%; Six1-Eya2 blk: -1; CtBP-E1A blk: 12; TDP1 inh: -5%

How did O=c1c2ccccc2c(C=Nc2ccc(O)cc2)c(O)n1Cc1ccccc1 do in these assays?
DT40 TDP1 no CPT: -1%; IL-1B inflam inh: -12; DT40 TDP1 CPT: 4%; Six1-Eya2 blk: -3; CtBP-E1A blk: -8

How did O=C1NN(c2ccccc2)C(=O)/C1=C\c1coc2ccc(O)cc2c1=O do in these assays?
DT40 TDP1 no CPT: 21µM*; IL-1B inflam inh: -25; DT40 TDP1 CPT: 16µM*; Six1-Eya2 blk: -5; CtBP-E1A blk: -10

How did COc1ccc(NC(=O)CN(C)C(=O)c2cccc(S(=O)(=O)N3CC4(C)CC3CC(C)(C)C4)c2)cc1 (configuration not stated) do in these assays?
DT40 TDP1 no CPT: inconclusive; IL-1B inflam inh: -72*; DT40 TDP1 CPT: inconclusive; Six1-Eya2 blk: -3; CtBP-E1A blk: 1; TDP1 inh: 6%

Results for CCc1cc2ccc(C)cc2nc1SCC(=O)N1CCN(C(=O)c2ccco2)CC1 ?
DT40 TDP1 no CPT: 18µM*; IL-1B inflam inh: inconclusive; DT40 TDP1 CPT: inconclusive; Six1-Eya2 blk: -12; CtBP-E1A blk: -11; TDP1 inh: 9%

Results for COc1ccc(-c2noc(CCCC(=O)Nc3ccc(C(N)=O)cc3)n2)cc1 ?
DT40 TDP1 no CPT: -25%; IL-1B inflam inh: 40; DT40 TDP1 CPT: -24%; Six1-Eya2 blk: 0; CtBP-E1A blk: 2; TDP1 inh: 5%

Results for O=C(NC1=NCCS1)C1CC(=O)N(c2ccc(Cl)cc2)C1 (configuration not stated) ?
DT40 TDP1 no CPT: -13%; IL-1B inflam inh: 10; DT40 TDP1 CPT: inconclusive; Six1-Eya2 blk: 5; TDP1 inh: 2%

Results for C=C(C)c1cccc(C(C)(C)NC(=O)Nc2cc(C)ccn2)c1 ?
DT40 TDP1 no CPT: inconclusive; IL-1B inflam inh: -27; DT40 TDP1 CPT: inconclusive; Six1-Eya2 blk: -6; CtBP-E1A blk: -4; TDP1 inh: 4%

Results for O=C1Nc2ccc(Br)cc2C12NNc1ccccc1O2 (configuration not stated) ?
DT40 TDP1 no CPT: 18µM*; IL-1B inflam inh: -5; DT40 TDP1 CPT: inconclusive; Six1-Eya2 blk: inconclusive; CtBP-E1A blk: inconclusive; TDP1 inh: 8%

Results for C=CCC[C@H](Cc1ccc(F)cc1)C(=O)OC[C@@H](NC(=O)[C@@H](CC=C)CC(=O)N(CCO)Cc1ccccc1)C(C)(C)C ?
DT40 TDP1 no CPT: inconclusive; IL-1B inflam inh: inconclusive; DT40 TDP1 CPT: 26µM*; Six1-Eya2 blk: 9; CtBP-E1A blk: -25; TDP1 inh: 0%

How did O=C(C1CCC1)N1CCc2cc(S(=O)(=O)Nc3ccc4c(c3)OCCO4)ccc21 do in these assays?
DT40 TDP1 no CPT: 7.3µM*; IL-1B inflam inh: inconclusive; DT40 TDP1 CPT: 12µM*; Six1-Eya2 blk: -4; CtBP-E1A blk: -1; TDP1 inh: 4%

How did CCOC(=O)c1cccc(NC(=O)COc2ccc([N+](=O)[O-])cc2)c1 do in these assays?
DT40 TDP1 no CPT: inconclusive; IL-1B inflam inh: 10; DT40 TDP1 CPT: inconclusive; Six1-Eya2 blk: -2; CtBP-E1A blk: -6; TDP1 inh: -2%

What do the screens show for `CO[C@H]1C=CO[C@@]2(C)Oc3c(C)c(O)c4c(O)c(c5c(nc6cc(C)ccn65)c4c3C2=O)NC(=O)/C(C)=C\C=C[C@H](C)[C@H](O)[C@@H](C)[C@@H](O)[C@@H](C)[C@H](OC(C)=O)[C@@H]1C`?
DT40 TDP1 no CPT: 13µM*; DT40 TDP1 CPT: inconclusive
